# 3T3 cytotox: cytotoxic compounds in NIH 3T3 cells. NIH 3T3 viability, CellTiter-Glo ATP luminescence, 48-72 h. Potency, µM (series often up to 96.7 µM), without a hit: top-dose activity change, negative = cytotoxicity, actives largely listed as inhibitors. hit rate 4.3% among 94,000. AID 1345082; also: % is scaled to controls: 0 for no effect and ±100 for the full control effect; nearly all actives have a fitted effect of over 55% in size
#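 Luminescent ATP readout (CellTiter-Glo, 10 min RT) after 48 or 72 hr compound exposure of NIH 3T3 cells seeded at 400 cells/well in 1536-well format; quantitative HTS.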
# hNpr1 antagonist: blocks ANP-stimulated signaling of human Npr1 receptor; HEK293 hNpr1 GloSensor cGMP, ANP-stimulated luminescence; Potency, µM (series often up to 46.3 µM), without a hit: top-dose activity change, negative = inhibition, actives largely listed as inhibitors; hit rate 1.6% among 76,000; calls by dose curve; also: % is scaled to controls: 0 for no effect and ±100 for the full control effect; nearly all actives have a fitted effect of over 60% in size
#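 Compound pre-incubated 30 min at room temperature on GloSensor-loaded HEK293 cells stably carrying hNpr1 and the pGS-40F cGMP biosensor. Stimulation uses hNppA at 0.1 nM final; luminescence is taken at baseline and 20 min post-agonist.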
# FLuc inh-1: inhibitors of firefly (Photinus pyralis) luciferase; P08659; purified P. pyralis luciferase, luminescence, biochemical; Potency, µM (series often up to 115 µM), actives largely listed as inhibitors; hit rate 2.5% among 76,000; AID 1347043; also: % is scaled to controls: 0 for no effect and ±100 for the full control effect; nearly all actives have a fitted effect of over 65% in size
#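 Purified 10nM P. pyralis luciferase with 10uM D-luciferin and 10uM ATP in 50mM Tris acetate pH 7.5, 10mM Mg acetate, 0.01% Tween-20, 0.05% BSA. qHTS titration; luminescence read by CCD imager.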
# HEK cytotox: cytotoxic compounds in HEK 293 cells | AID 1345083 | HEK 293 viability, ATP luminescence (CellTiter-Glo), 48-72 h | hit rate 6.6% among 94,000 | Potency, µM (titrated, usually from 115 µM), for the others: at the highest dose activity change, negative = cytotoxicity, most hits filed as inhibitors; also: % is scaled to controls: 0 for no effect and ±100 for the full control effect; nearly all actives have a fitted effect of over 60% in size
#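 HEK 293 seeded at 250 cells/well receive compound via pintool. After 48 or 72 hr at 37 degree Celsius, 5% CO2 and 95% humidity, CellTiter-Glo is dispensed and luminescence read following 10 min at room temperature.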
# GPT2 inh: blocks human glutamate pyruvate transaminase 2; Q8TD30; Recombinant GPT2, coupled pyruvate oxidase/HRP Amplex Red fluorescence; Potency, µM (titrated, usually from 57.7 µM), for inactives: at the top dose activity change, negative = inhibition, most hits filed as inhibitors; hit rate 0.25% among 100,000; AID 1671188; also: % is scaled to controls: 0 for no effect and ±100 for the full control effect; nearly all actives have a fitted effect of over 60% in size
# Target sequence (Q8TD30 whole entry, looked up): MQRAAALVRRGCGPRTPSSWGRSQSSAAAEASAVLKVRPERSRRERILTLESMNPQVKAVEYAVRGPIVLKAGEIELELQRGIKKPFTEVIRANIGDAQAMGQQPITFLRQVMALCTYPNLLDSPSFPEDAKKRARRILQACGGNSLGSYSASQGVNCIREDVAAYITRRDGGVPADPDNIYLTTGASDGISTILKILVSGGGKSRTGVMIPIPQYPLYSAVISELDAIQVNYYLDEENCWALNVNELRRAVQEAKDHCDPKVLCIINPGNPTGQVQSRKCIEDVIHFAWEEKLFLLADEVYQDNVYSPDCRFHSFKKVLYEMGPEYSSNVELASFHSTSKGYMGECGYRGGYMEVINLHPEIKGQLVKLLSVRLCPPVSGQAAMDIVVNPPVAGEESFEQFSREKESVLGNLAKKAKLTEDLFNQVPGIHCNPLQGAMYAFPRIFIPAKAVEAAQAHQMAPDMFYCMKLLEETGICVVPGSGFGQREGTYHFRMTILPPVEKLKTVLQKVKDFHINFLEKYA
#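 Fluorescence of coupled pyruvate oxidase/HRP/Amplex Red system (50uM Amplex, 30 min, dark) reports pyruvate formed by GPT2. Enzyme reaction: 10ng/uL GPT2, 2mM L-alanine, 250uM a-KG, 30 min room temperature, pH 7.5; 50uM AOA control.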
# FLuc SDR no ATP: binders stabilizing firefly luciferase, without ATP. Purified FLuc-C-HiBiT, Nano-Glo HiBiT luminescence, no ATP. Potency, µM (titrated, usually from 32.7 µM), without a hit: at the highest dose activation (signal gain), actives largely listed as activators. hit rate 7.8% among 1,300. shares compounds with FLuc inh-1; also: nearly all actives have a fitted effect of over 55% in size
# FLuc SDR ATP: stabilizes firefly luciferase with ATP present | Potency, µM (doses to about 32.7 µM), without a hit: top-dose activation (gain of signal), most hits filed as activators | hit rate 8.7% among 1,300 | shares compounds with FLuc inh-1 | AID 1963319 | purified FLuc-C-HiBiT + ATP, HiBiT complementation luminescence;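 also: signal reports ligand binding via conformational change of the enzyme rather than luciferase catalysis; % of control where 0% means no effect; nearly all actives have a fitted effect of over 55% in size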
# FLuc inh-2: inhibitors of firefly luciferase enzymatic activity. purified FLuc-C-HiBiT enzyme, luciferin luminescence. shares compounds with FLuc inh-1. hit rate 42% among 1,300. AID 1963320. Potency, µM (top dose mostly 32.7 µM), for inactives: at the top dose activity change, negative = inhibition, hits mostly inhibitors; also: % is scaled to controls: 0 for no effect and ±100 for the full control effect; nearly all actives have a fitted effect of over 70% in size
# * = called active by the depositor; i = inactive; ? = inconclusive; . = no result shown; [ ] = remark or other dose. Shown are actives, neighbours in structure and some others; about 10% of the full set was active somewhere. Unless noted, calls follow the shape of the dose curve; as a rule, active = well fitted curve in the direction sought with a large enough effect; inconclusive = small, poorly fitted or top-dose-only effect, or another doubt; inactive = no such curve, though single readings can be large; an effect the other way counts as inactive or inconclusive. Potency is read from the fitted curve at half-maximal effect.
SMILES,3T3 cytotox,hNpr1 antagonist,FLuc inh-1,HEK cytotox,GPT2 inh,FLuc SDR no ATP,FLuc SDR ATP,FLuc inh-2
Cc1ccc(-n2ncc3c(N(C)Cc4ccccc4)ncnc32)cc1,.,.,.,.,.,?,?,1.57µM*
O=C(c1ccc2nccn2c1)N(Cc1c(F)cccc1Cl)C1CC1,-36.7%,-8.6%,i,-24.4%,?,.,.,.
O=C(CC1C(=O)NCCN1Cc1ccc(F)c(F)c1)NC1CCC1 (stereo unspecified),-33.2%,-4.3%,i,-0.4%,-13.7%,.,.,.
Oc1cc(-c2nc3ccccc3s2)cc2c1OCCN(Cc1cccn1-c1ccc(Cl)cn1)C2,.,.,.,.,.,15.9%,12.7%,-10.5%
O=C(NCc1ccc2c(c1)OCO2)C1CCN(C(=O)c2ncn3c2COC(c2ccccc2)C3)CC1 (stereo unspecified),i,-24.2%,7.94µM*,14.2%,4.5%,15.9%,?,7µM*
Cn1nc(C(C)(C)C)cc1C(=O)NC(Cc1cccc(Cl)c1)C(=O)NCC#N (stereo unspecified),.,.,.,.,i,.,.,.
NC(=O)CNC(=O)c1cc2c(s1)CCN(C(=O)c1ccc(Cl)cc1)C2,-12.3%,-1.3%,i,-0.6%,?,.,.,.
C[C@@H]1C(=O)O[C@H]2[C@H]1CC[C@@]1(C)Cc3sc(NC(=O)COCC(=O)O)nc3[C@@H](C)[C@H]21,i,-0.4%[70.6 µM],12.6µM*,i,i,4.53µM*,?,5.7µM*
O=C(C[C@@H]1CCNC[C@@H]1Cc1cc(CSc2ccccc2)on1)NC1CC1,-28.1%[174 µM],3.7%[70.6 µM],i,-25.6%[172 µM],-12.6%[88.5 µM],.,.,.
C=CCNC(=O)N[C@H]1CCN2C(=O)c3cc(-c4ccccc4F)ccc3NC(=O)[C@@H]2C1,-25.5%[174 µM],3.0%[70.6 µM],i,-4.2%[172 µM],-3.2%[88.5 µM],.,.,.
Cc1ccc(C2Cn3nnc(C(=O)NC4CCCCC4)c3CO2)cc1 (stereo unspecified),?,-6.0%,i,-21.0%,?,.,.,.
CNC(=O)N1c2ccccc2CC1c1nc(C(C)C)no1 (stereo unspecified),-0.1%,0.8%,i,0.3%,i,.,.,.
CC(C)(Oc1ccc(-c2nc3cc(Cl)ccc3s2)cc1)C(=O)O,.,.,.,.,i,?,?,8.81µM*
O=C(NCc1ccccc1Cl)C1CCN(C(=O)c2ncn3c2COC(c2ccccc2)C3)CC1 (stereo unspecified),0.5%,-13.8%,14.1µM*,13.3%,?,12.5%,?,?
O=C(COc1ccccc1F)Nc1ccc(-c2nc3ccccc3s2)cc1,.,.,.,.,.,10.0%,7.5%,-4.8%
COc1ccc(C2Cn3nnc(-c4noc(C5CCCC5)n4)c3CO2)cc1 (stereo unspecified),-6.2%,-16.3%,i,-20.4%,1.0%,.,.,.
N#Cc1c(-n2ncnc2-c2ccccc2Cl)sc2c1CCCCC2,.,.,.,.,.,30.5%,?,2.21µM*
CC(C)(C)OC(=O)N1CC(N2CCc3ccccc32)C1,?,.,.,-23.5%[172 µM],-34.5%[88.5 µM],.,.,.
O=C(c1ccc(Cl)nc1)N1CCn2c(nnc2C2CC2)C1,i,.,.,5.0%[172 µM],0.3%[88.5 µM],.,.,.
CCC(=O)NCCC1CCN(C(=O)Nc2ccc(C)cc2)CC1,i,-1.0%,12.6µM*,11.5%,3.9%,?,?,?
COCCOc1nc(N)c2[nH]c(=O)n(Cc3ccc(C(=O)O)cc3)c2n1,.,.,.,.,.,12.1%[11.8 µM],7.0%[11.8 µM],-1.2%[11.8 µM]
Cc1cccc(NC(=O)C2CCN(C(=O)c3ncn4c3COC(c3ccccc3)C4)CC2)c1 (stereo unspecified),1.4%,-27.6%,3.16µM*,5.3%,i,15.0%,1.97µM*,2.48µM*
Cc1csc(NC(=O)c2nc3c(o2)CCN(Cc2cccc(F)c2)CC3)n1,?,-24.8%[70.6 µM],2.82µM*,50.1µM*,-0.2%[88.5 µM],31.1%[49.3 µM],?,14.3µM*
CCC(=O)NCCC1CCN(C(=O)Nc2ccc(C)c(F)c2)CC1,-3.4%,-3.2%,11.2µM*,9.3%,-10.6%,?,?,?
Cc1nn2c(c1-c1ccccc1[S+](C)(=O)[O-])N(C(=O)Cc1ccccc1)CCC2,?,0.9%[70.6 µM],i,-13.4%[172 µM],-29.3%[88.5 µM],.,.,.
SMILES,3T3 cytotox,hNpr1 antagonist,FLuc inh-1,HEK cytotox,GPT2 inh,FLuc SDR no ATP,FLuc SDR ATP,FLuc inh-2
CN1CCN(c2ccc(-c3cc4c(ccn4C)c(C(=O)NCCc4ccccn4)n3)cc2)CC1,20µM*,-12.1%,0.794µM*,35.5µM*,-3.1%,?,?,2.79µM*
O=S(=O)(c1cccc(C(F)(F)F)c1)n1c(/C=C/c2ccccc2)nc2ccccc21,.,.,.,.,.,1.57µM*,?,0.556µM*
Cc1nc(NC(=O)NC2CCN(Cc3ccccc3)CC2)nn1C,-1.8%,4.9%,i,1.1%,i,.,.,.
CCCN(CC1CCOC1)C(=O)Nc1cccc(F)c1C (stereo unspecified),-8.8%,-3.5%,?,?,-9.2%,.,.,.
Cc1ccc(NC(=O)c2ncoc2-c2ccco2)cc1Cl,.,.,.,.,.,18.3%,13.7%,?
CCOC(=O)Cc1csc(NC(=O)C[C@H]2NC(=O)c3ccccc3NC2=O)n1,?,0.1%,i,2.4%,4.6%,.,.,.
COc1ccccc1CNC(=O)c1c(C)oc2ccn(Cc3cccc(F)c3)c(=O)c12,?,-18.6%,?,?,3.1%,.,.,.
O=C(C1CCCN(Cc2cccc(-c3ccsc3)c2)C1)N1CCOCC1 (stereo unspecified),?,.,.,?,i,.,.,.
CN(Cc1ccccc1)C(=O)[C@H]1C[C@@H](O)[C@H](O)[C@@H]2N=C(Nc3ccc(-n4cccn4)cc3)S[C@@H]21,-27.3%,6.0%,12.6µM*,?,-1.7%,9.2%,?,?
Cc1ccc(-n2ncc3c(NC4CCCCC4)ncnc32)cc1Cl,.,.,.,.,.,32.7%,?,2.79µM*
O=C(Nc1ccccc1)c1nc2c(o1)CCN(Cc1ccc(O)cc1)CC2,-29.6%[138 µM],25.1µM*,0.562µM*,?,0.7%[88.5 µM],?,?,5.08µM*
C[S+](=O)([O-])NCc1nnc2n1C(C(=O)NCc1cccc(Cl)c1)CC2 (stereo unspecified),-14.1%,.,.,-23.7%,i,.,.,.
COc1ccccc1OC(C)C(=O)Nc1ccc(-c2nc3ccccc3s2)cc1 (stereo unspecified),.,.,.,.,.,14.6%,12.6%,-9.5%
Cc1ccc(/C=C/c2nc3ccccc3n2S(=O)(=O)c2cccc(Cl)c2)cc1,.,.,.,.,.,0.556µM*,0.7µM*,0.124µM*
COc1cccc(C(=O)N2CCCN(c3ccc4nnc(C)n4n3)CC2)c1,1.3%,.,.,i,.,.,.,.
CN1[C@@H](CCC(=O)NCc2cccs2)CNC(=O)[C@@H]2[C@H]1CCN2CC(C)(C)C,1.7%[138 µM],3.8%[70.6 µM],i,i,i,.,.,.
